Bioassay records (PubChem)
An excerpt weighted towards active compounds, which were near 7.2% of everything screened.
MARV entry inh: Marburg virus entry inhibition; actives 1.8% (n = 300,000); Marburg virus pseudotyped entry inhibition, cell reporter; Potency, µM (titrated, usually from 37.8 µM), for inactives: top-dose activity change, negative = inhibition, usual class: inhibitors; AID 540276; calls by dose curve; tested in HEK293 cells
HCV inh: inhibitors of hepatitis C virus infection. Potency, µM (top dose mostly 41.8 µM), inactives show top-dose activity change, negative = inhibition, most hits filed as inhibitors. actives 3.4% (n = 340,000). AID 651820. Huh7.5.1 HCVcc-Cre infection, luciferase reporter, 44 h
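Cells seeded at 1,000/well and cultured 4 h, then compounds added followed by HCVcc-Cre virus (~0.5 moi). After 44 h further culture, luciferase substrate was added, plates held 15 min at room temperature, and luminescence read for 15 sec.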
FMDV inh: antivirals against foot and mouth disease virus; actives 1.2% (n = 410,000); Potency, µM (titrated, usually from 57.9 µM), inactives show top-dose activity change, negative = inhibition, usual class: inhibitors; FMDV antiviral cell-based qHTS; calls by dose curve; tested in HEK293T cells; further: read-out not given here; nearly all actives have a fitted effect of over 45% in size
Sm TGR inh: S. mansoni TGR enzyme inhibition | Q962Y6 | purified TGR, DTNB reduction, TNB absorbance 405 nm | Potency, µM (titrated, usually from 114 µM), without a hit: at the highest dose activity change, negative = inhibition, actives largely listed as inhibitors | actives 3% (n = 360,000) | AID 485364; further: nearly all actives have a fitted effect of over 60% in size
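TGR 20 nM + NADPH 100 uM (dispensed conc.), cpd preinc 15 min RT; start with NADPH (500 uM addition) then DTNB (15 mM addition). Kinetic TNB absorbance, 405 nm filter. Four-parameter Hill fit across titration.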
Lassa entry inh: Lassa virus entry inhibition | Lassa virus pseudotype entry inhibition, cell reporter | Potency, µM (titrated, usually from 37.9 µM), for the others: at the highest dose activity change, negative = inhibition, usual class: inhibitors | actives 1.2% (n = 300,000); calls by dose curve; tested in HEK293 cells; further: nearly all actives have a fitted effect of over 50% in size
RE007 growth inh: less growth of the S. pombe RE007 Vpr strain | actives 0.21% (n = 360,000) | S. pombe RE007 Vpr strain, BacTiter-Glo ATP luminescence, 24 h | Potency, µM (titrated, usually from 92.2 µM), without a hit: top-dose activity change, negative = less growth, most hits filed as inhibitors; active means well fitted falling curve with a large enough effect; inconclusive means small, poorly fitted or top-dose-only effect; inactive means no such curve, though single readings can be large or run the other way; further: nearly all actives have a fitted effect of over 50% in size
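Fission yeast strain RE007, carrying one chromosomally integrated HIV-1 vpr copy, was seeded at OD 0.01 in PMG+AL medium with 23 nL pinned compound. After 24 h at 30 °C and 99% humidity, viability was read by BacTiter-Glo luminescence.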
* marks the source's active call; other numbers are inactive results; ? = inconclusive; nt = not tested or not shown; [ ] = remark or other dose. Unless noted, the call rests on the fitted dose curve; in most records, active means well fitted curve in the direction sought with a large enough effect; inconclusive means small, poorly fitted or top-dose-only effect, or another doubt; inactive means no such curve, though single readings can be large; an effect the other way counts as inactive or inconclusive. On the % scale 0 is the no-effect control and ±100 the full control effect; potency means the concentration at half of the fitted maximal effect.

SMILES	MARV entry inh	HCV inh	FMDV inh	Sm TGR inh	Lassa entry inh	RE007 growth inh
Cc1ccc(-c2cc(-c3ccco3)c(C#N)c(=O)[nH]2)cc1	?	-2%	-6%	2.2µM*	12%	-2%
CCCc1nc(SCc2cccnc2)c2c(=O)n(C)c(=O)n(C)c2n1	nt	10µM*	?	2%	nt	-5%
CCOc1ccc(N(CC(=O)NC2CCCCC2)C(=O)CSc2nnc(COc3ccccc3)o2)cc1	-9%[46.1 µM]	?	-18%	-13%	-5%	-15%
COc1ccc(-c2nnc(SCC(=O)Nc3ccc(C)c(Cl)c3)nc2-c2ccc(OC)c(OC)c2)cc1OC	nt	nt	-22%	0%	-16%[46.1 µM]	nt
O=C1CC(c2ccccc2C(F)(F)F)c2c(c3ccccc3[nH]c2=O)O1 (configuration not stated)	15%[46.1 µM]	nt	0%	6%	11%[46.1 µM]	nt
COc1ccc(-c2nc(CS(=O)CC(=O)NC3CCCc4ccccc43)c(C)o2)cc1OC (configuration not stated)	2%	?	-18%	20µM*	nt	-2%
CCC1CCc2nc3sc(C(=O)Nc4ccc(C)cc4)c(N)c3cc2C1 (configuration not stated)	2%[46.1 µM]	nt	3%	1%	1%[46.1 µM]	nt
COc1ccc(C(=O)/C=C/c2ccccc2OC)c(OC(=O)c2ccc([N+](=O)[O-])cc2)c1	?	13µM*	34%	nt	-6%	5%
NC(=S)NN=C1c2ccccc2-c2c(F)c(F)c(F)c(F)c21	?	?	?	nt	?	-19%
CCOC(=O)N1CCc2c(sc3c2c(=O)n(Cc2ccccc2)c(=O)n3CC(=O)Nc2cccc(CC)c2)C1	-4%[46.1 µM]	nt	-11%	-11%	0%[46.1 µM]	nt
Cc1cccc(CNC(=O)C2CCCN(S(=O)(=O)c3cn(C)cn3)C2)c1 (configuration not stated)	nt	nt	-3%	3%	5%[46.1 µM]	nt
CCOc1ccccc1CNC(=O)c1[nH]c2ccccc2c1Sc1ccccc1	-12%[46.1 µM]	nt	-24%	1%	3%[46.1 µM]	nt
CN(C)S(=O)(=O)c1ccc(C(=O)Nc2nc(-c3cc4ccccc4o3)cs2)cc1	?	?	?	1%	?	10%
CC1CCc2sc(C(=O)N(C)CC(=O)Nc3ccc(N4CCOCC4)cc3)cc2C1 (configuration not stated)	-3%	0%	-9%	-14%	-6%	1%
Nc1c(Cl)cnn(-c2ccccc2)c1=O	nt	15%	3%	nt	nt	-13%
CCCc1cc(=O)oc2cc(OCC(=O)NCCc3c[nH]c4ccccc34)ccc12	nt	4.5µM*	?	2%	nt	11%
CC(C)Cc1nc(Nc2ccccc2C#N)c2nnn(Cc3ccccc3)c2n1	?	16µM*	-28%	-22%	?	-4%
O=C(c1ccc2c(c1)OCO2)N1CCC2(CC1)Oc1ccc(F)cc1C(=O)C21CC(c2ccc(Cl)cc2)=NO1 (configuration not stated)	nt	10µM*	-18%	9%	nt	-5%
CCN(CC)S(=O)(=O)c1ccc(OC)c(NC(=O)CSc2cc(C)ccc2C)c1	?	?	4%	0%	0.21µM*	7%
CN(C)S(=O)(=O)c1cccc(NC(=S)N/N=C/c2ccco2)c1	nt	-3%	9%	40µM*	nt	6%
CCOC(=O)c1ccc(Nc2ncnc3ccc(C)cc23)cc1	?	-14%	-18%	6%	-17%	-16%
Cc1cccc(N2C(=O)N(Cc3ccc(C(C)(C)C)cc3)c3ccccc3S2(=O)=O)c1	nt	nt	-14%	6%	-24%[46.1 µM]	nt
C=CCC12OC3(OC)CC1[C@H](C)[C@@H](c1ccccc1)C2[C@@]3(C)O (some centres not stated)	0%[14.2 µM]	nt	nt	nt	nt	nt
COc1ccc(NC(=O)C2(C)Cc3c(-c4ccc(N(C)C)cc4)ccnc3O2)cc1 (configuration not stated)	nt	nt	-19%	nt	nt	-19%
N[C@H](C(=O)O)c1ccc(C(=O)O)cc1	nt	nt	6%	nt	nt	nt
SMILES	MARV entry inh	HCV inh	FMDV inh	Sm TGR inh	Lassa entry inh	RE007 growth inh
COC(=O)c1c(OCC2CCCN(C)C2)cc(=O)n2c1CCN(Cc1ccc(OC)c(O)c1)CC2 (configuration not stated)	nt	nt	-6%	nt	nt	nt
COc1ccccc1N1CCN(Cc2ccc(O)c3ncccc23)CC1	?	3.5µM*	?	50µM*	10µM*	?
Cc1ccccc1C(=O)O/N=C/c1c(N2CCOCC2)n(C)c2ccccc12	?	1µM*	?	10%	-16%	?
CCCCCn1c(=O)[nH]c2cc(C(=O)NCCN3CCC(C)CC3)ccc2c1=O	0%[46.1 µM]	?	-26%	-5%	?	-3%
CCOc1cccc(/C=N/NC(=O)c2cc(C3CC3)[nH]n2)c1O	nt	11µM*	25%	-27%	nt	-8%
COc1cc(C(CC2=C(c3ccccc3)Cc3ccccc32)NC(=O)C(F)(F)F)cc(OC)c1OC (configuration not stated)	8%[14.2 µM]	nt	nt	nt	nt	nt
COCOc1cc(OC)ccc1C(=O)C=Cc1ccc([N+](=O)[O-])cc1	-19%[14.2 µM]	nt	nt	nt	?	nt
COc1ccc(C(=O)NC(=S)Nc2ccc(CN3CCOCC3)cc2)cc1	-20%[14.2 µM]	-10%	?	22µM*	?	-14%
COCCCn1cc(CN2CC(N3CCN(Cc4ccccc4F)CC3)CS2(=O)=O)nn1 (configuration not stated)	nt	nt	-12%	nt	nt	3%
COC(=O)C1(C(=O)OC)CC=CCc2ccccc2[C@H]1C[N+](=O)[O-]	3%[14.2 µM]	nt	nt	nt	nt	nt
COC(=O)c1cc2c(-c3ccccc3)c(C)c3ccccn3c-2c1C(=O)OC	?	?	?	-2%	?	11%
CCC(=O)N1CCN(c2ccc(NC(=S)NC(=O)c3cccc([N+](=O)[O-])c3)cc2)CC1	-25%	-25%	?	10µM*	6%	3%
CCOc1cc(C2C(C(=O)N3CCCCC3)=C(C)NC3=C2C(=O)CCC3)cc(Br)c1O (configuration not stated)	0%	12%	13%	25µM*	-26%	1%
O=C1/C(=C/c2ccccc2)CCC1C1CCCC1 (configuration not stated)	?	6%	22%	6%	?	-6%
O=C(NCc1ccncc1)c1ccc(Oc2ccccc2)cc1	13%[46.1 µM]	?	-15%	2%	-17%	-4%
CCCCOC(=O)/C=C/c1ccc(OC(=O)OC)c(OC(=O)OC)c1	11µM*	?	-2%	-11%	?	?
CCCn1nc(NC(C)=O)c2cc3cccc(C)c3nc21	nt	11µM*	-22%	14%	nt	4%
Cc1noc(C)c1C(=O)NNc1ccc(C(C)C)cc1	13%[46.1 µM]	16%	-18%	20µM*	-15%[46.1 µM]	14%
